# Where “and” joins values, the source holds several entries; their conditions need not be identical. Identical values can stand only once. Results filed as inconclusive are left out. Entries that show only a call come without a potency. Where a structure was tested more than once in an assay, its records may differ in their call. Calls of active or inactive are those of the source. Unless noted, the call rests on the fitted dose curve; in most records, active means well fitted curve in the direction sought with a large enough effect in the repeat runs; inconclusive means weak or mixed curves; inactive means no such curve, though single readings can be large; an effect the other way counts as inactive or inconclusive.
# Key:
# [1] = A CellTox Green Cytotoxicity Assay to monitor cytotoxicity in HepG2 cells - 0 hour (AID 1224882); further: nearly all actives have a fitted effect of over 35% in size; further: potency means the concentration at half of the fitted maximal effect
# Method in brief: (§1)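 Cells and non-lytic dye reagent are dispensed together (600 HepG2 cells/well) and incubated 5 h before DMSO compound transfer. Kinetic fluorescence is then recorded in the same wells during 40 h at 37 C.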
# [2] = A CellTox Green Cytotoxicity Assay to monitor cytotoxicity in HepG2 cells - 32 hour (AID 1224883); further: nearly all actives have a fitted effect of over 50% in size; further: potency means the concentration at half of the fitted maximal effect
# Method in brief: as §1
# [3] = A CellTox Green Cytotoxicity Assay to monitor cytotoxicity in HEK293 cells - 8 hour (AID 1224884); further: nearly all actives have a fitted effect of over 35% in size; further: potency means the concentration at half of the fitted maximal effect
# Method in brief: (§2)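 Cells (HEK293, 600/well) and dye reagent are dispensed together. After 5 h at 37 C, 23 nL compound is pinned in. Plates stay at 37 C for 40 h with fluorescence read at 0h, 8h, 16h, 24h, 32h and 40h.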
# [4] = qHTS RealTime-Glo MT Cell Viability Assay in HepG2 cells - 16 hour (AID 1224885); further: nearly all actives have a fitted effect of over 50% in size
# Method in brief: (§3)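 Tox21 10K library screened in qHTS format on HepG2 cells carrying RealTime-Glo reagents. Compounds were added after a 5 h preincubation, and the luminescent signal from continuous culture was measured repeatedly during 40 h treatment.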
# [5] = qHTS RealTime-Glo MT Cell Viability Assay in HEK293 cells - 24 hour (AID 1224886); further: top concentration of the series differs between compounds; nearly all actives have a fitted effect of over 50% in size
# Method in brief: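 Luminescence generated by NanoLuc from substrate produced by living HEK293 cells served as the viability signal. Each value reflects the reading at its stated time point during continuous 40 h compound exposure at 37 C.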
# [6] = qHTS RealTime-Glo MT Cell Viability Assay in HEK293 cells - 8 hour (AID 1224887); further: top concentration of the series differs between compounds; nearly all actives have a fitted effect of over 50% in size
# Method in brief: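 Real-time viability in HEK293: signal arises when living cells convert a prosubstrate for NanoLuc in the medium, so luminescence tracks viable cell number. Compound (23 nL, DMSO) added 5 h post-seeding; kinetic reads at 0–40 h, 37 C.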
# [7] = A CellTox Green Cytotoxicity Assay to monitor cytotoxicity in HEK293 cells - 16 hour (AID 1224888); further: nearly all actives have a fitted effect of over 35% in size
# Method in brief: as §2
# [8] = qHTS RealTime-Glo MT Cell Viability Assay in HepG2 cells - 0 hour (AID 1224889); further: nearly all actives have a fitted effect of over 50% in size
# Method in brief: as §3
# [9] = qHTS assay to identify small molecule antagonists of the estrogen receptor alpha (ER-alpha) signaling pathway using the BG1 cell line in the presence of 0.1 nM 17-beta-estradiol - cell viability counter screen (AID 1259241); further: nearly all actives have a fitted effect of over 40% in size; further: potency means the concentration at half of the fitted maximal effect
# Method in brief: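 In this screen, hormone-deprived VM7Luc4E2 cells were seeded at 4,000 per well, dosed with compound and 0.1 nM estradiol final, and incubated 22 hr at 37C and 5% CO2; fluorogenic live-cell protease signal reported viability.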
# [10] = qHTS assay to identify small molecule antagonists of the androgen receptor (AR) signaling pathway using the MDA cell line in the presence of 0.5 nM R1881 - cell viability counter screen (AID 1259242); further: nearly all actives have a fitted effect of over 45% in size
# Method in brief: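 Steps: plate MDA-kb2 cells, rest 5 hr at 37C without CO2; pin in compounds in DMSO; add R1881 to 0.5 nM final; incubate 16 hr; add CellTiter-Fluor, 30 min; read fluorescence.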
# [11] = biological target: Estrogen receptor (Homo sapiens) (UniProt P03372); assay: qHTS assay to identify small molecule antagonists of the estrogen receptor alpha (ER-alpha) signaling pathway using the BG1 cell line in the presence of 0.1 nM 17-beta-estradiol (AID 1259244); further: nearly all actives have a fitted effect of over 50% in size
# Method in brief: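 Antagonist mode: compounds in DMSO are pinned onto VM7Luc4E2 reporter cells, 0.1 nM final 17beta-estradiol is added, and after 22 h at 37C luciferase luminescence is measured with ONE-Glo.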
# [12] = qHTS assay to identify small molecule HDAC inhibitors - cell viability counter screen (AID 1259365)
# Method in brief: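 Measured quantity is CellTiter-Glo luminescence from wild-type HCT-116 cells after compound incubation of 2hr at 37C, 5% CO2; reagent developed 30min at room temperature.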
# [13] = qHTS assay to identify small molecule agonists of the sonic hedgehog signaling (Shh) pathway - cell viability counter screen (AID 1259366); further: nearly all actives have a fitted effect of over 50% in size; further: potency means the concentration at half of the fitted maximal effect
# Method in brief: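 In quantitative high-throughput format, 3T3 Gli1-Luc cells were exposed to compounds for 24hr and multiplexed for viability using CellTiter-Fluor, incubated 1hr at 37C before the fluorescence read.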
# [14] = qHTS assay to identify small molecule antagonists of the sonic hedgehog signaling (Shh) pathway - cell viability counter screen (AID 1259367); further: nearly all actives have a fitted effect of over 55% in size; further: potency means the concentration at half of the fitted maximal effect
# Method in brief: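 Conditioned medium drove Shh signaling in 3T3 Gli1-Luc cells exposed to compounds at 37C and 5% CO2. Viability was determined from CellTiter-Fluor fluorescence, with reagent incubated 1 hr after 23 hr of treatment.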
# [15] = qHTS assay to identify small molecule agonists of the sonic hedgehog signaling (Shh) pathway (AID 1259368; calls by dose curve;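 further: NIH/3T3-derived 3T3Gli1-Luc cells carrying a stable Gli1-driven firefly luciferase reporter; series mostly up to about 92 µM; nearly all actives have a fitted effect of over 15% in size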)
# Method in brief: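 Cells of a mouse NIH/3T3 clone stably expressing luciferase under the Gli1 transcriptional response element are exposed to test chemicals for 24 hr at 37 C. Pathway activation is detected as a rise in luminescence.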
# [16] = qHTS assay to identify small molecule antagonists of the sonic hedgehog signaling (Shh) pathway (AID 1259369; calls by dose curve; further: nearly all actives have a fitted effect of over 45% in size; further: potency means the concentration at half of the fitted maximal effect)
# Method in brief: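 Cells are plated and held 4hr at 37 C, compounds (DMSO) are pinned in, conditioned medium is added to stimulate the pathway, and after 24hr luciferase reagent is added for 30min before luminescence is read.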
# [17] = A CellTox Green Cytotoxicity Assay to monitor cytotoxicity in HepG2 cells - 8 hour (AID 1224890); further: nearly all actives have a fitted effect of over 45% in size
# Method in brief: as §1
# [18] = qHTS assay to identify small molecule HDAC inhibitors (AID 1259364);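 further: wild-type HCT-116 cells with endogenous class I/II HDAC activity; top concentration of the series differs between compounds; nearly all actives have a fitted effect of over 45% in size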
# Method in brief: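 Cells (HCT-116, wild type) are seeded at 1,500 per well, incubated overnight, treated with compound in DMSO for 2 hr, then developed with HDAC-Glo I/II reagent for 30 min at room temperature.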
# [19] = qHTS assay to identify small molecule phospholipidosis (PLD) inducers (AID 1259344; active means well fitted curve in the direction sought with a large enough effect; an effect the other way counts as inactive or inconclusive)
# Method in brief: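 After 4 h attachment on collagen I, HepG2 cells were dosed with compound alongside LipidTOX Red, kept 24 h at 37 C, fixed, and imaged for lamellar phospholipid pits.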
# Estrogen receptor (Homo sapiens), sequence (P03372 whole entry, looked up): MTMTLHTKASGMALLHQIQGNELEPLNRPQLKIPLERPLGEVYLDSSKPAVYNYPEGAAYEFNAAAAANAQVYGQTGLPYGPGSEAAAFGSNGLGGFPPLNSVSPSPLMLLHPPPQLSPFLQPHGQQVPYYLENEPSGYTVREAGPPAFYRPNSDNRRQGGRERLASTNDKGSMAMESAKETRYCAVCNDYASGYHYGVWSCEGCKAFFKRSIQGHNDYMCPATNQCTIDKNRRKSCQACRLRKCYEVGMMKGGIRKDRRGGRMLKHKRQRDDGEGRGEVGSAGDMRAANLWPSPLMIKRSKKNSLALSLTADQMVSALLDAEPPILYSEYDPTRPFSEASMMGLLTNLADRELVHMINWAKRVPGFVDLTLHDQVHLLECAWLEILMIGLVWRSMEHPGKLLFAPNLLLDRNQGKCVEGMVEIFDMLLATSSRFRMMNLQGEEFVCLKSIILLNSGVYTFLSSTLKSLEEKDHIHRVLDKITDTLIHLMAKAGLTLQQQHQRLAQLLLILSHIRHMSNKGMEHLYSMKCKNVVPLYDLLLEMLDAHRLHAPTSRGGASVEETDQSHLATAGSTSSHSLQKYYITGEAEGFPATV
SMILES,Potency [1],Potency [2],Potency [3],Potency [4],Potency [5],Potency [6],Potency [7],Potency [8],Potency [9],Potency [10],Potency [11],Potency [12],Potency [13],Potency [14],Potency [15],Potency [16],Potency [17],Potency [18],outcome [19]
CCOP(=S)(OCC)SCSC(C)(C)C,inactive,inactive,inactive,inactive,inactive,inactive,inactive,inactive,inactive,inactive,inactive,inactive,inactive,inactive,inactive,inactive,–,–,–
CC(C)Nc1nc(Cl)nc(NC(C)C)n1,inactive,inactive,inactive,inactive,–,inactive,inactive,inactive,inactive,inactive,inactive,inactive,inactive,inactive,inactive,0.768 µM (active),inactive,inactive,–
CC(C)CON=O,inactive,inactive,inactive,inactive,inactive,inactive,inactive,inactive,inactive,inactive,inactive,inactive,inactive,inactive,inactive,inactive,–,inactive,–
C[N+](C)(C)CC(=O)[O-],inactive,inactive,inactive,inactive,inactive,inactive,inactive,inactive,inactive,inactive,inactive,inactive,inactive,inactive,inactive,inactive,–,inactive,inactive
O=S(=O)(O)C(F)(F)C(F)(F)C(F)(F)C(F)(F)C(F)(F)C(F)(F)C(F)(F)C(F)(F)F,inactive,18.6 µM (active) and inactive,37 µM (active) and inactive and 11 µM (active),inactive,inactive,inactive,–,–,inactive,inactive,–,inactive,inactive,inactive,inactive,inactive,inactive,inactive,–
Clc1ccccc1-c1nnc(-c2ccccc2Cl)nn1,inactive,inactive,inactive,inactive,inactive,inactive,inactive,inactive,inactive,inactive,inactive,inactive,inactive,inactive,–,inactive,–,–,–
Nc1ccc([N+](=O)[O-])cc1N,inactive,inactive,inactive,inactive,inactive,inactive,inactive,inactive,61.1 µM (active),–,–,inactive,30.6 µM (active) and 24.3 µM (active),12.2 µM (active) and 19.3 µM (active),inactive,2.43 µM (active),–,–,–
Nc1ncn[nH]1,inactive,inactive,inactive,inactive,inactive,inactive,inactive,inactive,inactive,inactive,–,inactive,inactive,inactive,inactive,inactive,inactive,–,–
N#Cc1cccnc1,inactive,inactive,inactive,inactive,–,inactive,inactive,inactive,inactive,inactive,inactive,inactive,inactive,inactive,inactive,inactive,inactive,inactive,–
Cc1cc(Cl)ccc1N=CN(C)C,inactive,inactive,inactive,inactive,inactive,inactive,inactive,inactive,inactive,inactive,–,inactive,inactive,inactive,inactive,inactive,–,inactive,–
C=C(C)C#N,inactive,inactive,inactive,inactive,–,inactive,inactive,inactive,inactive,inactive,inactive,inactive,inactive,inactive,inactive,inactive,inactive,inactive,–
CS(=O)(=O)NC(=O)c1cc(Oc2ccc(C(F)(F)F)cc2Cl)ccc1[N+](=O)[O-],inactive,inactive,inactive,inactive,inactive,inactive,inactive,inactive,inactive,inactive,–,inactive,inactive,inactive,inactive,inactive,–,–,–
CCOC(=O)c1ccccc1N,inactive and 43.6 µM (active),inactive and 54.9 µM (active),inactive and 43.6 µM (active),inactive,inactive,inactive,inactive,inactive,inactive,inactive,inactive,inactive,inactive,inactive,inactive,inactive,–,inactive,–

# — PubChem BioAssay (Tox21)
